Results filed as inconclusive are left out. Where a structure was tested more than once in an assay, its records may differ in their call. The source made the active and inactive calls. The calls were made as follows, unless noted: active = hit-call score of the fitted dose curve at least 0.9, where 1 is the maximum; inactive = score below 0.9.
What was measured:
[1] = CCTE_Shafer_MEA_dev_per_network_spike_spike_number_mean: CCTE's Neural Network Formation Assay for Mean Number of Spikes in a Network Spike, Shafer Lab (AID 2284053);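 as to AC50: fitted as decrease in spikes per network spike relative to DMSO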
Summary of the method: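 First, rat cortical cells (1.5 x 10^5/well) were seeded onto MEA wells; second, dosing began at plating and was refreshed on DIV 5 and 9; finally, network-spike spike counts across DIV 5–12 were summarized as AUC.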

[2] = CCTE_Shafer_MEA_dev_per_network_spike_spike_percent: CCTE's Neural Network Formation Assay for Percent of Spikes in a Network Spike, Shafer Lab (AID 2284054)
Summary of the method: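 Metric: fraction of spikes falling in a 0.05 s window at network-spike peaks. Recordings were made on days 5, 7, 9 and 12 and collapsed by trapezoidal AUC. Cultures were rat cortical neurons on MEA plates, dosed continuously from plating, re-dosed at media changes.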

[3] = UKN5_HCS_SBAD2_cell_viability: Viability Assessment in the University of Konstanz (UKN) Leist Lab Neurite Outgrowth Assay in human iPSC-derived immature Dorsal Root Ganglia Neurons (UKN5) (AID 2284056)
Summary of the method: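 iPSC-derived immature peripheral neurons (SBAD2) seeded on Matrigel with CHIR99021, SU5402 and DAPT, dosed 1 h later for 24 h. Viability from Hoechst H-33342 and calcein-AM live staining, high-content imaging; bidirectional fit versus DMSO.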

[4] = CCTE_Shafer_MEA_dev_LDH: CCTE's Lactate Dehydrogenase Assay for Cytotoxicity in the Neural Network Formation Assay, Shafer Lab (AID 2284068; active = hit-call score of the fitted dose curve at least 0.9, where 1 is the maximum;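 also: exposure for twelve days from plating with re-dosing on DIV 5 and 9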)
Summary of the method: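 Developing rat cortical networks on MEA plates are exposed to compound for 12 days from plating. LDH activity is measured spectrophotometrically, with DMSO as baseline.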

[5] = UKN5_HCS_SBAD2_neurite_outgrowth: University of Konstanz (UKN) Leist Lab Neurite Outgrowth Assay in human iPSC-derived immature Dorsal Root Ganglia Neurons (UKN5) (AID 2284070); settings: actives raise or lower the signal
Summary of the method: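 Neurite area from calcein-AM high-content images after 24 h exposure (staining included), with H-33342 for viability, fitted both directions against DMSO. Cells: thawed immature SBAD2 peripheral neurons, 100.000 cells/cm2, with CHIR99021, SU5402, DAPT; dosing 1 h after seeding.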

[6] = CCTE_Shafer_MEA_dev_AB: CCTE's Alamar Blue Assay for Cytotoxicity in the Neural Network Formation Assay, Shafer Lab (AID 2284083; active = hit-call score of the fitted dose curve at least 0.9, where 1 is the maximum;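 also: resazurin reduction fluorescence as viability of cultured neurons; twelve days of exposure from plating with re-dosing on DIV 5 and 9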)
Summary of the method: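 Cytotoxicity companion to the developmental MEA: primary rat cortical neurons, 12-day exposure starting day 0, compound refreshed DIV 5 and 9; resazurin fluorescence, fitted against DMSO vehicle.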

[7] = CCTE_Shafer_MEA_dev_mutual_information_norm: CCTE's Neural Network Formation Assay for Mutual Information Normalization, Shafer Lab (AID 2284091);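 as to AC50: mutual information between electrodes summarised as area under curve across four recording days; potency is for a decrease in mutual information relative to DMSO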
Summary of the method: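 Shared information across electrodes, tracked on days 5, 7, 9 and 12 of network development and collapsed as trapezoidal area under the curve. Rat cortical cultures were treated continuously from plating, with treatment renewed at feeds on DIV 5 and 9; DMSO baseline, negative-direction fit.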

[8] = UKN4_HCS_LUHMES_neurite_outgrowth: University of Konstanz (UKN) Leist Lab Neurite Outgrowth Assay in human LUHMES cells (UKN4) (AID 2284206); settings: actives raise or lower the signal
Summary of the method: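 After 24 h compound treatment beginning shortly after replating of 2-day-differentiated LUHMES cells, calcein-AM and H-33342 live staining allowed high-content imaging of neurite area and viability. Fitted bidirectionally against DMSO.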

[9] = IUF_NPC1a_proliferation_area_72hr: Leibniz Research Institute for Environmental Medicine (IUF) 72-hour Neural Progenitor Cell Proliferation Area Assay (NPC1a) (AID 2284208)
Summary of the method: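 Proliferation read as increase in sphere area by phase-contrast imaging over 72 h continuous compound exposure (no renewal) of hNPC spheres grown with EGF/FGF at 37C, 5% CO2. Growth-factor withdrawal served as positive control; DMSO as baseline.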

[10] = IUF_NPC1_viability_72hr: Viability Assessment at 72 hours in the Leibniz Research Institute for Environmental Medicine (IUF) Neural Progenitor Cell Proliferation Assay (NPC1) (AID 2284209)
Summary of the method: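 Viability was measured by resazurin-to-resorufin fluorescence (alamar blue) after 72 h of continuous exposure without compound renewal. Each well held one hNPC sphere (gestational week 16-19 fetal cortex, 0.25-0.35 mm) cultured in EGF/FGF proliferation medium at 37C and pH 7.2-7.6.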

[11] = UKN4_HCS_LUHMES_cell_viability: Viability Assessment in the University of Konstanz (UKN) Leist Lab Neurite Outgrowth Assay in human LUHMES cells (UKN4) (AID 2284232)
Summary of the method: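 Viability was read by high-content imaging of calcein-AM/H-33342-stained cells after 24 h toxicant exposure, staining included. Cells: human LUHMES on day 2 of dopaminergic differentiation, dosed shortly after attachment; DMSO baseline, bidirectional curve fitting.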

[12] = UKN2_HCS_IMR90_cell_viability: Viability Assessment in the University of Konstanz (UKN) Leist Lab Neural Crest Cell Migration Assay in human induced IMR90 Pluripotent Stem Cells (UKN2) (AID 2284233);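 also: cells exposed to compound for 24 h after a 24 h migration phase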
Summary of the method: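 After calcein-AM/Hoechst staining, viability is quantified by high-content fluorescence imaging, relative to DMSO, in iPSC (IMR90)-derived neural crest cells. Exposure lasts 24 h, starting after a 24 h migration period on PLO/laminin/fibronectin coating.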

[13] = IUF_NPC2c_oligodendrocyte_migration_120hr: Leibniz Research Institute for Environmental Medicine (IUF) 120-hour Neural Progenitor Cell Migration Assay for Oligodendrocyte Migration (NPC2c) (AID 2284297);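 also: O4-positive oligodendrocyte migration distance divided by radial glia migration distance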
Summary of the method: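 Exposure runs 5 days from differentiation onset at 37C, seven concentrations plus solvent control, DMSO at most 0.1%, applied to primary hNPC spheres on laminin. After fixation, O4 immunostaining gives oligodendrocyte distance from the sphere core, relative to radial glia migration.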

[14] = IUF_NPC2a_radial_glia_migration_120hr: Leibniz Research Institute for Environmental Medicine (IUF) 120-hour Neural Progenitor Cell Migration Assay for Radial Glia Migration (NPC2a) (AID 2284298)
Summary of the method: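 Migration distance in um, sphere core edge to migration-area edge, derived by nuclei-density algorithm from Hoechst images after 120 h compound exposure. Primary hNPC spheres differentiated on poly-D-lysine/laminin in N2 medium, 37C; medium half-replaced day 3.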

[15] = IUF_NPC2b_neuronal_migration_120hr: Leibniz Research Institute for Environmental Medicine (IUF) 120-hour Neural Progenitor Cell Migration Assay for Neuron Migration (NPC2b) (AID 2284300)
Summary of the method: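 TUBB3-positive neurons are imaged after 120 h of differentiation, and their mean distance from the sphere edge is normalised to radial glia migration. Single 0.3 mm fetal hNPC spheres on poly-D-lysine/laminin received 7 compound concentrations, ≤0.1% DMSO, refreshed at day 3.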

[16] = IUF_NPC3_neuronal_differentiation_120hr: Leibniz Research Institute for Environmental Medicine (IUF) 120-hour Neuronal Differentiation Assay (NPC3) (AID 2284301)
Summary of the method: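 Value is percent TUBB3-positive neurons among Hoechst-stained nuclei in the migration area, scored by trained CNN after 120 h differentiation. Primary hNPC spheres on poly-D-lysine/laminin, N2 medium, continuous dosing from day 0, half-refeed day 3; DMSO reference.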

[17] = IUF_NPC4_neurite_length_120hr: Leibniz Research Institute for Environmental Medicine (IUF) 120-hour Neuronal Morphology Assay for Neurite Length (NPC4) (AID 2284302)
Summary of the method: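 Neurite length, the mean in um across TUBB3-stained neurons, is derived by skeletonization of high-content images after 120 h differentiation. Compound exposure, 7 concentrations plus solvent control, ran from plating of hNPC spheres on poly-D-lysine/laminin, with medium half-replaced on day 3.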

[18] = IUF_NPC2-5_cytotoxicity_72hr: Cytotoxicity Assessment at 72 hours in the Leibniz Research Institute for Environmental Medicine (IUF) Neural Progenitor Cell Migration and Differentiation Assay for Cytotoxicity (NPC2-5) (AID 2284306; active = hit-call score of the fitted dose curve at least 0.9, where 1 is the maximum;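 also: LDH release into supernatant measured by resorufin fluorescence marking membrane damage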)
Summary of the method: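 Membrane-integrity cytotoxicity at 72 h, read as LDH-driven resorufin fluorescence in supernatant. hNPC spheres from fetal cortex differentiate on coated plates in N2 medium, 37C, 5% CO2; seven serial compound concentrations plus solvent control (DMSO ≤0.1%).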

[19] = IUF_NPC2-5_cytotoxicity_120hr: Cytotoxicity Assessment at 120 hours in the Leibniz Research Institute for Environmental Medicine (IUF) Neural Progenitor Cell Migration and Differentiation Assay (NPC2-5) (AID 2284307; active = hit-call score of the fitted dose curve at least 0.9, where 1 is the maximum)
Summary of the method: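 Membrane-integrity loss measured as LDH activity in medium supernatant via resazurin-to-resorufin fluorescence after 120 h exposure. hNPC spheres from GW 16-19 fetal cortex differentiated on poly-D-lysine/laminin, 37C, medium half-refreshed day 3; seven concentrations, DMSO max 0.1%.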

[20] = IUF_NPC2-5_cell_number_120hr: Cell Number Assessment at 120 hours in the Leibniz Research Institute for Environmental Medicine (IUF) Neural Progenitor Cell Migration and Differentiation Assay (NPC2-5) (AID 2284308);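 also: count of Hoechst-stained nuclei in migration zone around plated human neural progenitor spheres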
Summary of the method: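 Counting of all Hoechst-stained nuclei in the migration area at 120 h, versus DMSO control. Primary hNPC spheres differentiated on poly-D-lysine/laminin in N2 medium at 37C, dosed from day 0 (7 concentrations, DMSO ≤0.1%), half-refed day 3.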

[21] = IUF_NPC2-5_viability_120hr: Viability Assessment at 120 hours in the Leibniz Research Institute for Environmental Medicine (IUF) Neural Progenitor Cell Migration and Differentiation Assay (NPC2-5) (AID 2284312)
Summary of the method: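 Alamar blue resorufin fluorescence read after 5 days of differentiation, with compound present from day 0 and replenished at day 3. Primary hNPC spheres on laminin-coated plates, 37C; seven concentrations plus solvent control, fitted against DMSO.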

[22] = IUF_NPC1_cytotoxicity_72hr: Cytotoxicity Assessment at 72 hours in the Leibniz Research Institute for Environmental Medicine (IUF) Neural Progenitor Cell Proliferation Assay (NPC1) (AID 2284332; active = hit-call score of the fitted dose curve at least 0.9, where 1 is the maximum;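 also: rising LDH signal means more cytotoxicity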)
Summary of the method: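 Cytotoxicity by LDH membrane-integrity assay on medium supernatants, fluorescence via resazurin reduction, after 3-day single exposure of primary hNPC spheres at 37C, pH 7.2-7.6 with growth factors. Fitted upward against baseline.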

Measured: AC50

C/C(=C/C=C/[C@@H](C)C(=O)O)[C@H]1CN[C@H](C(=O)O)[C@H]1CC(=O)O
active: [1] 1050 nM | [2] 2330 nM | [4] 6750 nM | [7] 50.7 nM | [17] 40.6 nM
inactive: [1] | [2] | [3] | [5] | [6] | [7] | [8] | [9] | [10] | [11] | [12] | [13] | [14] | [15] | [16] | [18] | [19] | [20] | [21] | [22]
